Experiment [1] concerns the target DNA repair nuclease/redox regulator APEX1 (Homo sapiens) (UniProt P27695). The experiment in a line: qHTS Validation Assay for Inhibitors of the Human Apurinic/apyrimidinic Endonuclease 1 (APE1) (AID 1705;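 also: TAMRA fluorescence gain over two minutes as APE1 cuts a quenched THF abasic duplex; series mostly up to about 57 µM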). The method, boiled down:
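Substrate: 50 nM final fluorophore/quencher THF-abasic duplex. Enzyme preincubated with compounds 15 min, RT. Progress derived from fluorescence difference, third minus first kinetic read.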

Experiment [2] is described as follows: Counterscreen for APE1 Inhibitors: Fluorescent Dye Displacement Validation Assay (AID 1707). An outline of the steps: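 Thiazole Orange displacement from dsDNA: 250 nM ThO with 50 nM TAMRA-labelled abasic-site (tetrahydrofuran) duplex in 50 mM Tris-HCl pH7.5, 50mM NaCl, 2 mM MgCl2, 0.01% Tween-20. Loss of endpoint fluorescence (ex 480 nm, em 540 nm) flags DNA binders.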

Experiment [3] deals with Endonuclease 4 (Escherichia coli (strain K12)) (UniProt P0A6C1). The experiment is described as follows: Counterscreen for APE1 Inhibitors: qHTS Validation Assay for Inhibitors of Endonuclease IV (AID 1708). An outline of the steps: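 Cleavage of a quenched abasic-site DNA duplex (50 nM, 5'-TAMRA, 3'-BHQ-2) by 2 nM enzyme is followed as fluorescence increase. Compounds are preincubated with enzyme 15 min at room temperature before substrate addition.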

Experiment [4] in a line: qHTS for differential inhibitors of proliferation of Plasmodium falciparum line 7G8 (AID 1815).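 Also: parasite growth measured after three days of incubation.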 Also: potency is read from the fitted curve at half-maximal effect.
Experiment [5] in a line: qHTS for differential inhibitors of proliferation of Plasmodium falciparum line GB4 (AID 1816).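 Also: parasite growth measured after 72 h incubation.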 Also: potency is read from the fitted curve at half-maximal effect. The settings on record: Potency: Plasmodium falciparum GB4 proliferation inhibition.
Experiment [6] in a line: qHTS for differential inhibitors of proliferation of Plasmodium falciparum line 3D7 (AID 1876). Also: potency is read from the fitted curve at half-maximal effect.
The nature of experiment [7]: qHTS for differential inhibitors of proliferation of Plasmodium falciparum line D10 (AID 1877).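 Also: parasites grown with compound for 72 h before DNA staining.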 Also: potency is read from the fitted curve at half-maximal effect.
A short description of experiment [8]: qHTS for differential inhibitors of proliferation of Plasmodium falciparum line Dd2 (AID 1882). Also: nearly all actives have a fitted effect of over 65% in size. Also: potency is read from the fitted curve at half-maximal effect. Conditions: Potency: Plasmodium falciparum Dd2 proliferation inhibition. An outline of the steps: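 SYBR Green I DNA fluorescence read-out, ex 485/em 535 nm. Signals were normalized to 0.29 uM artemisinin and DMSO wells, then corrected using vehicle-only plates flanking each stack. Parasite growth ran 72 h in erythrocytes before lysis.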

A short description of experiment [9]: qHTS for differential inhibitors of proliferation of Plasmodium falciparum line W2 (AID 1883).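 Also: parasites grown with compound for 72 h before lysis and staining.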 Also: potency is read from the fitted curve at half-maximal effect. Conditions: Potency: Plasmodium falciparum W2 proliferation inhibition.
Experiment [10] can be described thus: qHTS for differential inhibitors of proliferation of Plasmodium falciparum line HB3 (AID 1886).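 Also: parasites grown with compound for 72 h before SYBR Green readout.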 Also: potency is read from the fitted curve at half-maximal effect. The settings on record: Potency: Plasmodium falciparum HB3 proliferation inhibition.
Experiment [11] has as its target Ferritin light chain (Equus caballus) (UniProt P02791). The experiment in a line: qHTS Validation Assay for Identification of Novel General Anesthetics (AID 2323). Also: series mostly up to about 77 µM. The method, boiled down: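 Normalized fluorescence response, scaled between free 1-AMA and 1-AMA/apoferritin complex, fitted to a four-parameter Hill equation for concentration-effect values. Binding mix: 10 uM horse-spleen apoferritin, 50% saturated 1-AMA in PBS; read 380/535 nm after 10 min.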

Experiment [12] addresses ATP-dependent DNA helicase Q1 (Homo sapiens) (UniProt P46063). The experiment is described as follows: qHTS Validation Assay for Inhibitors of RecQ-Like Dna Helicase 1 (RECQ1) (AID 2353). An outline of the steps: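 50 nM RECQ1T1 preincubated 15 min with compound in Tris pH 8.0 buffer with MgCl2, DTT, Tween-20 and 2.5 ug/ml poly(dI-dC); started with 200 nM TAMRA/BHQ-2 forked duplex and 2 mM ATP. Unwinding read as fluorescence (525/598 nm), two reads 2 h apart.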

Experiment [13] is described as follows: Cytometric Cell-Based qHTS for Inhibitors of the mTORC1 Signaling Pathway in MEF (Tsc2-/-, p53-/-) Cells (AID 2660).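 Also: percent of cells above a phospho-rpS6 to PI ratio cutoff in each well; series mostly up to about 38 µM.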 The method, boiled down:
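Readout: Alexa-488 phospho-rpS6 (Ser235/236) intensity divided by PI intensity, thresholded against 7.5 nM rapamycin wells and reported as % positive cells. PI cell count served as the viability measure. Compound exposure was 24 hrs at 37 degree Celsius.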

Experiment [14] is described as follows: High Content Imaging Cell-Based qHTS for Inhibitors of the mTORC1 Signaling Pathway in MEF (Tsc2-/-, p53-/-) Cells (AID 2666). An outline of the steps: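 Phospho-rpS6 (Ser235/236) immunofluorescence, normalized and scored as % positive cells using rapamycin and DMSO controls, was read in empty-vector Tsc2-/-, p53-/- MEFs after 24 h compound exposure at 37 C; propidium iodide counted cells.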

Experiment [15] can be described thus: High Content Imaging Cell-Based qHTS for Inhibitors of the mTORC1 Signaling Pathway in MEF Cells (AID 2667). Also: potency is read from the fitted curve at half-maximal effect. The method, boiled down:
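WT MEFs (Tsc2-/-, p53-/- re-expressing Tsc2), in DMEM + 10% FBS, were treated with compound for 24 h at 37 C. Cells were then fixed and stained for phospho-rpS6 Ser235/236 with propidium iodide as cell count. Values are % positive cells, with thresholds set against rapamycin-treated cells.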

Experiment [16] can be described thus: qHTS Assay for Modulators of Human Peripheral Myelin Protein 22 (PMP22) Expression/Activity (AID 1967; active = well fitted curve in the direction sought with a large enough effect in the signal ratio; the % refers to the signal ratio). An outline of the steps:
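Engineered MSC80 cells, Pmp22-promoter green and EF-alpha red luciferase reporters; 24h compound treatment at 37 °C. Concentration-response fits on green, red and ratio signals, each overlap-corrected, with %Activity normalized to untreated wells.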

The target of experiment [17] is RecQ-like DNA helicase BLM (Homo sapiens) (UniProt P54132). The experiment is described as follows: qHTS Validation Assay for Inhibitors of Bloom's syndrome helicase (BLM) (AID 2364). Also: potency is read from the fitted curve at half-maximal effect. The method, boiled down:
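50 nM BLM preincubated 15 min at room temperature with compound in pH 8.0 Tris buffer containing 2.5 ug/ml poly(dI-dC); started with 200 nM TAMRA/BHQ-2 forked duplex and 2 mM ATP (final). Unwinding read as TAMRA fluorescence increase, two reads 2 h apart.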

The structures appear in SMILES notation. Records with an inconclusive call do not appear. Active and inactive are the calls of the source. Unless noted, calls follow the shape of the dose curve; as a rule, active = well fitted curve in the direction sought with a large enough effect; inconclusive = small, poorly fitted or top-dose-only effect, or another doubt; inactive = no such curve, though single readings can be large; an effect the other way counts as inactive or inconclusive.

RecQ-like DNA helicase BLM (Homo sapiens), sequence (P54132 whole entry, looked up): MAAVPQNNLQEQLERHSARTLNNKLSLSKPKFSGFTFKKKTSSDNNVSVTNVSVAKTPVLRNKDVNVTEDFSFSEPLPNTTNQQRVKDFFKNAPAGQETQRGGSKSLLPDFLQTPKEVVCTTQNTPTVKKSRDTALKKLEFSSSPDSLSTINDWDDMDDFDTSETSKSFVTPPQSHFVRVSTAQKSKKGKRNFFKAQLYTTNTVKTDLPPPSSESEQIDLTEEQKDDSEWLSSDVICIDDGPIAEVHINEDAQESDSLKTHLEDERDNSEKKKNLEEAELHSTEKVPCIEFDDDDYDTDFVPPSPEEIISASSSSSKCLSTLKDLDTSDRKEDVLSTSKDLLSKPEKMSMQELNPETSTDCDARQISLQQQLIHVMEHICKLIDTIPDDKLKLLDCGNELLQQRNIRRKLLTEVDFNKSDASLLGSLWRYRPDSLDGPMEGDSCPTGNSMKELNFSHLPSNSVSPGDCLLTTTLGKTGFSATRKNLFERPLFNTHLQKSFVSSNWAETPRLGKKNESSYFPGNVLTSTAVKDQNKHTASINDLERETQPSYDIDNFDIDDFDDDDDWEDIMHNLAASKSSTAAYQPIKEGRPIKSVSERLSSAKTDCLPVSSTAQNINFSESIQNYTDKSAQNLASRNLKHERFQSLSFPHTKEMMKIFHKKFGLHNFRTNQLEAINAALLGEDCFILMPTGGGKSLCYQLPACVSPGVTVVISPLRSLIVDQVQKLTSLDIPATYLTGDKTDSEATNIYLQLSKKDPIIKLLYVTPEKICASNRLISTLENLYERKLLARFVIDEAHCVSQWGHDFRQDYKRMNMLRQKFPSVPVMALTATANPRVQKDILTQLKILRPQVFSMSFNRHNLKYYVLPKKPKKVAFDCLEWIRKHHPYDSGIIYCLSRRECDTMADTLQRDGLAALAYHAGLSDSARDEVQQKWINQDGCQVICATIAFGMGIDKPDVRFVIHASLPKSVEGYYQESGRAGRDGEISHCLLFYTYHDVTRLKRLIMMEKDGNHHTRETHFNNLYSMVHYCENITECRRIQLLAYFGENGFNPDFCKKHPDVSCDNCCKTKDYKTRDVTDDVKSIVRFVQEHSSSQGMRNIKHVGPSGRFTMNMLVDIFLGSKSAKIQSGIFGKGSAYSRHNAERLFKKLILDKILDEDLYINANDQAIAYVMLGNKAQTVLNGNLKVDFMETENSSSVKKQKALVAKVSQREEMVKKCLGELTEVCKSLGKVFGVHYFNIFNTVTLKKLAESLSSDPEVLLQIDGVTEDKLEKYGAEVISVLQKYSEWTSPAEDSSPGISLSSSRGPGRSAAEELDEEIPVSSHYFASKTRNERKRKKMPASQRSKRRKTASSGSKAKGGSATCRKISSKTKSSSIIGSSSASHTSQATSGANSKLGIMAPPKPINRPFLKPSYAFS
DNA repair nuclease/redox regulator APEX1 (Homo sapiens), sequence (P27695 whole entry, looked up): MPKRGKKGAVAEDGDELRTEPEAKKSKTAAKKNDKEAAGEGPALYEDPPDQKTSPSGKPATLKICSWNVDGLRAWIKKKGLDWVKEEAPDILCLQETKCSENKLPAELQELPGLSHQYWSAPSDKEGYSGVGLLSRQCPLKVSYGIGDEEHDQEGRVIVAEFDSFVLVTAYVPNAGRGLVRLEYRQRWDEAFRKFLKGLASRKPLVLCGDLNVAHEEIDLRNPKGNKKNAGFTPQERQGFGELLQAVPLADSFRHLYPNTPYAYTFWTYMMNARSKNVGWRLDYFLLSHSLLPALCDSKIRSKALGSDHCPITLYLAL
ATP-dependent DNA helicase Q1 (Homo sapiens), sequence (P46063 whole entry, looked up): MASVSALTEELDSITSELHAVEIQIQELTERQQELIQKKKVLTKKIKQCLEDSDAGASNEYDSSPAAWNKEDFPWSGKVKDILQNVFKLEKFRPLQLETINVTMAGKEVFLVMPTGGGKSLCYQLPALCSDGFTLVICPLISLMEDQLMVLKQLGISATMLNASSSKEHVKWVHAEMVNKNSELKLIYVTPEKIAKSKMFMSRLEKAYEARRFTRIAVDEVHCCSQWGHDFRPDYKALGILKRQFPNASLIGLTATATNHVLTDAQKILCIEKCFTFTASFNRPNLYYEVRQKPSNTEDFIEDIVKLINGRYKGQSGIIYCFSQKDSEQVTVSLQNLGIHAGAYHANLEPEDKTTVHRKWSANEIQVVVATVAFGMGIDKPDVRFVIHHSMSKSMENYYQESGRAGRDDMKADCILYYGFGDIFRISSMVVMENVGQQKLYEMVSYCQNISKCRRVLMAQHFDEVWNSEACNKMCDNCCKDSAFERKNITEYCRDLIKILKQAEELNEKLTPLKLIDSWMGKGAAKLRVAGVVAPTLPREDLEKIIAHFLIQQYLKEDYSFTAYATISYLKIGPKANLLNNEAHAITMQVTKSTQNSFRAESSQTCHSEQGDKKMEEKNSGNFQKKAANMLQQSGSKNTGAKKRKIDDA
Ferritin light chain (Equus caballus), sequence (P02791 2-175 limits assumed): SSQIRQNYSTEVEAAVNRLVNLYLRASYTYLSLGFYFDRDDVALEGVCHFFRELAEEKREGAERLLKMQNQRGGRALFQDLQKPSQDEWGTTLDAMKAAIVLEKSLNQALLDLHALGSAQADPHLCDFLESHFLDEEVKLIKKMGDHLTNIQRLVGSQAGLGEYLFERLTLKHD

With `CCCN(CC1CC1)c1nc(C)nc(Nc2c(Cl)cc(Cl)cc2Cl)c1Cl`, the Potency entry in [1], in [2], in [3], in experiment [11], in experiment [12] and in experiment [14] was “inactive” each time. Moreover, the Potency result in experiment [15] is “inactive”. The Potency in [4] is 3.55 µM (active); in experiment [5], 3.98 µM (active); in experiment [6] it was 2.82 µM (active); in experiment [7] it was 3.98 µM (active); in [8], 11.2 µM (active); in [9], 3.16 µM (active). In experiment [10], the Potency was 4.47 µM (active). For the same compound, the compound was classed as inactive in [13].
On to `CC(=O)N[C@H](C(=O)O)C(C)(C)SN=O`, for which the Potency entry in [1], in experiment [2], in [3], in experiment [4], in [5] and in experiment [6] was “inactive” each time. The Potency result in experiment [7], in experiment [8], in experiment [9], in experiment [10], in experiment [11] and in experiment [12] was “inactive” throughout. The Potency entry in [17], in [14] and in experiment [15] was “inactive” in each case. In addition, the result in [16] and in experiment [13] was inactive.
As to `N=C(N)SCCc1ccc(CCSC(=N)N)cc1`, the Potency entry in experiment [1], in experiment [2], in [3], in experiment [6], in experiment [8] and in experiment [10] was “inactive” throughout. For the same compound, the Potency entry in experiment [11], in [12], in [14] and in experiment [15] was “inactive” throughout. Moreover, the Potency in experiment [9] was 11.2 µM (active). Further, the compound was classed as inactive in experiment [16] and in [13].
On to `CN1CCc2cccc3c2C1Cc1ccc(O)c(O)c1-3` (stereo unspecified), for which the Potency result in experiment [1], in experiment [2], in [3], in experiment [11], in experiment [12] and in experiment [17] was “inactive” each time. Also, the Potency result in [14] and in experiment [15] was “inactive” throughout. Further, the Potency in experiment [4] is 2.24 µM (active); in [5] it was 2.24 µM (active); in experiment [6], 2 µM (active); in [7], 2.24 µM (active); in experiment [8], 6.31 µM (active); in experiment [9], 2.24 µM (active). Also, the Potency in [10] is 2 µM (active). In experiment [13], the call was inactive.
Turning to `O=C1C(SCCO)=C(SCCO)C(=O)c2ccccc21`, the Potency entry in experiment [1], in experiment [2], in experiment [3], in experiment [12] and in experiment [14] was “inactive” each time. In addition, the Potency was 3.16 µM (active) in [4]; 2 µM (active) in [5]; 2.24 µM (active) in experiment [6]; 11.2 µM (active) in [7]; 6.31 µM (active) in experiment [8]; 10 µM (active) in [9]. The figures for the Potency in experiment [10], in experiment [17] and in [15] were 2 µM (active), 28.2 µM (active) and 3.69 µM (active), respectively. Further, in experiment [13], the compound was classed as inactive.
With `C[C@@H](NC(=O)/C(C#N)=C/c1ccc(O)c(O)c1)c1ccccc1`, the Potency entry in experiment [1], in [2], in [3], in experiment [12], in [14] and in [15] was “inactive” each time. In addition, the Potency is 11.2 µM (active) in experiment [4]; 10 µM (active) in experiment [5]; 12.6 µM (active) in [7]; 11.2 µM (active) in experiment [9]; 11.2 µM (active) in [10]. Further, in experiment [13], the compound was called inactive.
For `NC[C@@H]1O[C@H](C23CC4CC(CC(C4)C2)C3)Cc2c1ccc(O)c2O`, the Potency result in experiment [1], in [2], in [3], in experiment [12], in [17] and in [14] was “inactive” throughout. The Potency in experiment [4] is 2 µM (active); in experiment [5], 2 µM (active); in experiment [6] it was 2.24 µM (active); in [7] it was 3.16 µM (active); in experiment [8], 8.91 µM (active); in [9] it was 2.24 µM (active). Besides, the Potency in experiment [10] is 2.82 µM (active).
On to `COc1cc2nc(N3CCN(C(=O)OCc4ccccc4)C(C(=O)NC(C)(C)C)C3)nc(N)c2cc1OC` (stereo unspecified), for which the Potency entry in experiment [1], in experiment [2], in [3], in experiment [11], in [12] and in experiment [17] was “inactive” throughout. In [14], the Potency result was “inactive”. The Potency in [4] was 2.82 µM (active); in experiment [5] it was 2.82 µM (active); in experiment [6] it was 3.16 µM (active); in experiment [7], 10 µM (active); in experiment [8], 8.91 µM (active); in experiment [9], 2.24 µM (active). Moreover, the Potency in experiment [10] is 7.94 µM (active). The compound was classed as inactive in [13].

The record behind these values is PubChem BioAssay (NCATS).
